Structures can show the parent of a compound that is named as a salt.
Key:
Conditions in all cases: incubation time: 27 h, anaerobic, 37 °C;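 for the amine columns active = adjusted P below 0.05 in both replicates with a change the same way and a mean fold change under 0.8 or over 1.25; inactive = the rest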
[1] = system: Clostridium sporogenes DSM 1664; assay: growth (OD595) fold change vs plate DMSO controls (fold change (ratio)); higher = more growth
In short: (§1)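 Anaerobic 27 h, 37 °C mGAM 96-well cultures were shaken, then read for absorbance at 595 nm. Values were blank-subtracted and corrected for compound background using 20 µM compound solutions in water. A calibration factor of 5 converted them to OD. Growth is the fold change versus the median of plate DMSO controls. Fold changes above 1.5 were set to NA, and values are the mean of 2 biological replicates.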

Escherichia coli IAI1 [2] = assay: as above
In short: as §1

[3] = system: Klebsiella aerogenes DSM 30053; assay: as above
In short: as §1

[4] = system: Ruminococcus gnavus DSM 108212; assay: as above
In short: as §1

[5] = system: Klebsiella aerogenes DSM 30053; assay: fold change of Histamine concentration vs plate DMSO controls (fold change (ratio)); higher = more amine produced, active = hit call of the paper (significant change in both replicates, either direction)
In short: (§2)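 Anaerobic mGAM cultures of four gut bacterial strains were grown at 37 °C for 27 h in 80 µL wells, starting at OD 0.1 before 1:1 dilution. Compounds were at 20 µM final (sweeteners 50 µM). Whole cultures were extracted with cold acetonitrile/methanol containing 0.1% formic acid and centrifuged. Amines were quantified by LC–triple-quadrupole MS (dynamic MRM) against external calibration curves and drift-corrected within batch. Each value is the fold change versus plate DMSO controls, averaged over 2 biological replicates.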

[6] = system: Clostridium sporogenes DSM 1664; assay: fold change of Tryptamine concentration vs plate DMSO controls (fold change (ratio)); higher = more amine produced, active = hit call of the paper (significant change in both replicates, either direction)
In short: as §2

[7] = system: Ruminococcus gnavus DSM 108212; assay: as above
In short: as §2

Escherichia coli IAI1 [8] = assay: fold change of Putrescine concentration vs plate DMSO controls (fold change (ratio)); higher = more amine produced, active = hit call of the paper (significant change in both replicates, either direction)
In short: as §2

[9] = system: Klebsiella aerogenes DSM 30053; assay: as above
In short: as §2

Escherichia coli IAI1 [10] = assay: fold change of Cadaverine concentration vs plate DMSO controls (fold change (ratio)); higher = more amine produced, active = hit call of the paper (significant change in both replicates, either direction)
In short: as §2

[11] = system: Klebsiella aerogenes DSM 30053; assay: as above
In short: as §2

[12] = system: Ruminococcus gnavus DSM 108212; assay: fold change of 2-Phenylethylamine concentration vs plate DMSO controls (fold change (ratio)); higher = more amine produced, active = hit call of the paper (significant change in both replicates, either direction)
In short: as §2

| Structure (SMILES) | growth [1] | growth (Escherichia coli IAI1 [2]) | growth [3] | growth [4] | fold change of Histamine concentration [5] | fold change of Tryptamine concentration [6] | fold change of Tryptamine concentration [7] | fold change of Putrescine concentration (Escherichia coli IAI1 [8]) | fold change of Putrescine concentration [9] | fold change of Cadaverine concentration (Escherichia coli IAI1 [10]) | fold change of Cadaverine concentration [11] | fold change of 2-Phenylethylamine concentration [12] |
| --- | --- | --- | --- | --- | --- | --- | --- | --- | --- | --- | --- | --- |
| C[C@@](Cc1ccc(O)c(O)c1)(NN)C(=O)O [Carbidopa] (20 µM) | 0.93 | 0.989 | 1.03 | 0.905 | 0.98 (inactive) | 1.04 (inactive) | 1 (inactive) | 1.05 (inactive) | 1.01 (inactive) | 0.994 (inactive) | 1 (inactive) | 0.963 (inactive) |
| CC[C@H](C)C(=O)O[C@H]1CCC=C2C=C[C@H](C)[C@H](CC[C@@H]3C[C@@H](O)CC(=O)O3)[C@H]21 [Mevastatin] (20 µM) | 1.15 | 1 | 1.01 | 1.02 | 0.995 (inactive) | 0.988 (inactive) | 1.02 (inactive) | 0.998 (inactive) | 1 (inactive) | 1.07 (inactive) | 0.998 (inactive) | 1.04 (inactive) |
| CC(C)C(=O)OCC(=O)[C@@]12O[C@H](C3CCCCC3)O[C@@H]1C[C@H]1[C@@H]3CCC4=CC(=O)C=C[C@]4(C)[C@H]3[C@@H](O)C[C@@]12C [Ciclesonide] (20 µM) | 1.08 | 1.12 | 1.01 | 1.17 | 1.02 (inactive) | 0.953 (inactive) | 0.966 (inactive) | 1.11 (inactive) | 0.999 (inactive) | 0.979 (inactive) | 0.99 (inactive) | 0.956 (inactive) |
| O=C(O)Cc1cc(I)c(Oc2ccc(O)c(I)c2)c(I)c1 [Tiratricol] (20 µM) | 0.903 | 1.07 | 1.04 | 0.808 | 1.04 (inactive) | 0.592 (active) | 0.827 (inactive) | 1.05 (inactive) | 1.01 (inactive) | 1.03 (inactive) | 1.01 (inactive) | 0.884 (inactive) |
| CO[C@H]1/C=C/O[C@@]2(C)Oc3c(C)c(O)c4c(O)c(c(/C=N/N5CCN(C6CCCC6)CC5)c(O)c4c3C2=O)NC(=O)/C(C)=C\C=C\[C@H](C)[C@H](O)[C@@H](C)[C@@H](O)[C@@H](C)[C@H](OC(C)=O)[C@@H]1C [Rifapentine] (20 µM) | 0.0116 | 0.42 | 0.784 | 0.198 | 0.572 (active) | 0.0208 (active) | 0.145 (active) | 0.829 (inactive) | 0.583 (active) | 1.92 (active) | 1.06 (inactive) | 0.128 (active) |
| O=C(O)c1cc(-c2ccc(F)cc2F)ccc1O [Diflunisal] (20 µM) | 1.05 | 0.978 | 0.985 | 1.22 | 1.02 (inactive) | 1.01 (inactive) | 1.02 (inactive) | 1.07 (inactive) | 0.988 (inactive) | 1.02 (inactive) | 0.994 (inactive) | 1.1 (inactive) |
| CC(C)(C)NC[C@H](O)COc1cccc2c1CCCC2=O [(-) Levobunolol hydrochloride] (20 µM) | 0.999 | 0.973 | 0.98 | 0.872 | 1.06 (inactive) | 1 (inactive) | 0.916 (inactive) | 1.04 (inactive) | 1.03 (inactive) | 0.996 (inactive) | 1 (inactive) | 0.866 (inactive) |
| C[C@H]1C[C@@H]2[C@H]([C@@H](O)C[C@@]3(C)[C@H]2CC[C@]3(O)C(=O)CO)[C@@]2(C)C=CC(=O)C=C12 [Methylprednisolone, 6-alpha] (20 µM) | 0.939 | 0.956 | 1.01 | 0.836 | 0.992 (inactive) | 1.03 (inactive) | 1.01 (inactive) | 0.991 (inactive) | 1.05 (inactive) | 1.03 (inactive) | 1.04 (inactive) | 1.03 (inactive) |
| Clc1ccc(CO/N=C(\Cn2ccnc2)c2ccc(Cl)cc2Cl)c(Cl)c1 [Oxiconazole nitrate] (20 µM) | 0.912 | 0.995 | 0.981 | 0.321 | 1.02 (inactive) | 0.91 (inactive) | 0.351 (active) | 1.04 (inactive) | 1.05 (inactive) | 1.03 (inactive) | 1.07 (inactive) | 0.629 (inactive) |
| COc1ccc(C(=O)c2ccc(C)cc2)c(O)c1 [Mexenone] (20 µM) | 0.644 | 0.407 | 0.378 | 0 | 1.02 (inactive) | 1.01 (inactive) | 1.03 (inactive) | 1.06 (inactive) | 1.01 (inactive) | 1.02 (inactive) | 0.998 (inactive) | 1.04 (inactive) |
| CO/N=C(\C(=O)N[C@@H]1C(=O)N2C(C(=O)O)=C(COC(C)=O)CS[C@H]12)c1csc(N)n1 [Cefotaxime sodium salt] (20 µM) | 0.00126 | 0.00374 | 0.601 | 0.2 | 0.733 (inactive) | 0.0286 (active) | 0.0769 (active) | 0.143 (active) | 0.729 (inactive) | 0.574 (active) | 1.02 (inactive) | 0.055 (active) |
| COc1ccc([C@@H]2CC(=O)c3c(O)cc(O[C@@H]4O[C@H](CO[C@@H]5O[C@@H](C)[C@H](O)[C@@H](O)[C@H]5O)[C@@H](O)[C@H](O)[C@H]4O)cc3O2)cc1O [Hesperidin] (20 µM) | 1.12 | 1.05 | 1.06 | 0.984 | 0.921 (inactive) | 1.26 (active) | 1.01 (inactive) | 1.01 (inactive) | 0.934 (inactive) | 0.986 (inactive) | 1.02 (inactive) | 0.982 (inactive) |
| CCN1CCN(c2cc3c(cc2F)c(=O)c(C(=O)O)cn3C2CC2)CC1 [Enrofloxacin] (20 µM) | 0.0184 | 0.0344 | 0.107 | 1.29 | 0.0794 (active) | 0.0498 (active) | 0.982 (inactive) | 0.658 (inactive) | 0.619 (active) | 0.204 (active) | 0.938 (inactive) | 1.05 (inactive) |
| CCOC(=O)[C@H](CCc1ccccc1)N[C@H]1CS[C@H](c2cccs2)CN(CC(=O)O)C1=O [Temocapril hydrochloride] (20 µM) | 1.1 | 1.05 | 1.08 | 1.05 | 0.959 (inactive) | 0.989 (inactive) | 0.991 (inactive) | 0.997 (inactive) | 1.03 (inactive) | 1.04 (inactive) | 1.01 (inactive) | 1.01 (inactive) |
| NS(=O)(=O)c1cc2c(cc1Cl)N=CNS2(=O)=O [Chlorothiazide] (20 µM) | 1.05 | 1.06 | 1.03 | 0.966 | 1.05 (inactive) | 0.97 (inactive) | 0.998 (inactive) | 1.05 (inactive) | 1.03 (inactive) | 0.97 (inactive) | 1.01 (inactive) | 1.01 (inactive) |
| CC(=O)Oc1cc(C(C)C)c(OCCN(C)C)cc1C [Moxisylyte hydrochoride] (20 µM) | 1.11 | 1.04 | 1.03 | 1.22 | 0.989 (inactive) | 0.957 (inactive) | 1.04 (inactive) | 0.997 (inactive) | 1.03 (inactive) | 0.986 (inactive) | 1 (inactive) | 0.982 (inactive) |
| CC(C)NNC(=O)c1ccncc1 [Iproniazide phosphate] (20 µM) | 1.05 | 1.13 | 1.09 | 1.06 | 0.977 (inactive) | 1.06 (inactive) | 1 (inactive) | 1.13 (inactive) | 1.01 (inactive) | 0.987 (inactive) | 1 (inactive) | 0.994 (inactive) |
| Oc1ccc(OCc2ccccc2)cc1 [Monobenzone] (20 µM) | 1.21 | 0.897 | 1.11 | 1.03 | 0.974 (inactive) | 1.02 (inactive) | 0.872 (inactive) | 0.884 (inactive) | 1.01 (inactive) | 0.978 (inactive) | 0.996 (inactive) | 0.828 (inactive) |
| c1ccc2c(c1)Cc1ccccc1-2 [Fluorene] (20 µM) | 1 | 1.04 | 1.07 | 1.09 | 0.932 (inactive) | 0.97 (inactive) | 1 (inactive) | 1.05 (inactive) | 1.02 (inactive) | 0.914 (inactive) | 1.02 (inactive) | 0.967 (inactive) |
| OC[C@H]1O[C@H](O[C@H]2[C@H](O)[C@@H](O)[C@H](O)O[C@@H]2CO)[C@H](O)[C@@H](O)[C@@H]1O [Maltose] (50 µM) | 1 | 1.03 | 1.03 | 1 | 0.966 (inactive) | 0.991 (inactive) | 0.984 (inactive) | 1.02 (inactive) | 0.996 (inactive) | 1.06 (inactive) | 0.999 (inactive) | 1.01 (inactive) |
| CCOC(=O)[C@H](CCc1ccccc1)N[C@@H](C)C(=O)N(CC(=O)O)C1Cc2ccccc2C1 [Delapril Hydrochloride] (20 µM) | 1.16 | 0.976 | 0.982 | 1.15 | 1.04 (inactive) | 0.958 (inactive) | 0.974 (inactive) | 1 (inactive) | 1.02 (inactive) | 1.01 (inactive) | 0.998 (inactive) | 0.905 (inactive) |
| CCN(CC)CCc1nc(-c2ccccc2)no1 [Oxolamine citrate salt] (20 µM) | 1.13 | 0.976 | 0.968 | 1.01 | 1.04 (inactive) | 1.04 (inactive) | 1.03 (inactive) | 0.967 (inactive) | 1.01 (inactive) | 1.02 (inactive) | 0.987 (inactive) | 1.03 (inactive) |
| N=C(N)NCC1COC2(CCCCC2)O1 (stereo not drawn) [Guanadrel sulfate] (20 µM) | 0.98 | 0.972 | 0.986 | 1.16 | 1.04 (inactive) | 1 (inactive) | 1.04 (inactive) | 0.993 (inactive) | 1.04 (inactive) | 0.99 (inactive) | 1 (inactive) | 1.06 (inactive) |
| CN(C)CCCO[C@@H]1[C@H]2OC(C)(C)O[C@H]2O[C@@H]1[C@H](O)CO [Amiprilose hydrochloride] (20 µM) | 1.09 | 1.03 | 1.01 | 1.1 | 1.07 (inactive) | 1.04 (inactive) | 1.04 (inactive) | 0.973 (inactive) | 1.02 (inactive) | 0.994 (inactive) | 0.992 (inactive) | 1.01 (inactive) |
